Holding throughout (test): qHTS profiling for inhibitors of Plasmodium falciparum proliferation (AID 504749); further: nearly all actives have a fitted effect of over 60% in size
Holding throughout (conditions): P. falciparum in erythrocytes, SYBR Green DNA, 72 h; series mostly up to 28.7 µM

Test [1] concerns CP211. In a few lines: (§1)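 P. falciparum-infected erythrocytes (0.3% parasitemia, 2.5% hematocrit) incubated with compound 72 h at 37 C, 5% CO2. Parasite DNA detected by SYBR Green after lysis, overnight at room temperature; normalised to 0.29 uM artemisinin and DMSO.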
For test [2], the system named is CP215. Summed up:
as §1

The test system of test [3] is CP217. In a few lines: as §1
The test system of test [4] is CP237. In a few lines: as §1
Test [5] concerns CP238. In a few lines:
as §1

Test [6] deals with CP247. In a few lines:
as §1

Test [7] has as its system CP250. Summed up: as §1
Test [8] relates to CP252. Summed up: as §1
Test [9] has as its system CP256. In a few lines:
as §1

Test [10] has as its system CP260. In a few lines:
as §1

In test [11] the test system is CP262. Summed up:
as §1

Test [12] concerns CP265. Summed up: as §1
Test [13] deals with CP266. In a few lines:
as §1

Test [14] has as its system CP268. In a few lines:
as §1

In test [15] the test system is CP269. Summed up:
as §1

The test system of test [16] is CP286. Summed up:
as §1

The subject of test [17] is CP291. Summed up:
as §1

Test [18] concerns CP297. In a few lines: as §1
Test [19] deals with CP305. In a few lines:
as §1

The test system of test [20] is CP315. In a few lines: as §1

Inconclusive results are not listed. Calls of active or inactive are those of the source. The call rests on the fitted dose curve; in most records, active means well fitted inhibition curve with a large enough effect; inconclusive means small, poorly fitted or top-dose-only effect; inactive means flat fitted curve, though single readings scatter.
Potency means the concentration at half of the fitted maximal effect.

On to `NC(N)=NC(N)=NCCc1ccccc1`, for which the Potency result in [1], in [2], in test [3], in test [4], in [5] and in [6] was “inactive” in each case. In addition, the Potency result in test [7], in test [8], in test [9], in [10], in test [11] and in [12] was “inactive” in each case. Moreover, the Potency entry in test [13], in test [14], in test [15], in test [16], in test [17] and in [18] was “inactive” each time. Moreover, the Potency entry in test [19] and in test [20] was “inactive” in each case.

In the case of `CC(=O)Oc1ccccc1C(=O)Nc1ncc([N+](=O)[O-])s1`, the Potency entry in test [1], in test [2], in [3], in test [5], in test [6] and in test [7] was “inactive” in each case. For the same compound, the Potency result in [8], in test [9], in [11], in test [12], in test [13] and in test [14] was “inactive” throughout. Further, the Potency entry in [15], in [17], in [18], in [19] and in test [20] was “inactive” in each case. For the same compound, the values for the Potency in test [4], in [10] and in test [16] were 12600 nM (active), 8910 nM (active) and 12600 nM (active), respectively.

As for `COc1ccc(-c2ccc3cc(C(=O)O)ccc3c2)cc1C12CC3CC(CC(C3)C1)C2`, the Potency entry in test [1], in test [2], in test [3], in test [4], in test [5] and in test [6] was “inactive” throughout. Besides, the Potency entry in test [7], in [8], in [9], in test [10], in test [11] and in test [12] was “inactive” throughout. Further, the Potency entry in [13], in [14], in [15], in test [16], in [17] and in [18] was “inactive” in each case. Further, the Potency result in test [19] and in test [20] was “inactive” throughout.

On to `CC(C)OC(=O)C(C(=O)OC(C)C)=C1SC=CS1`, for which the Potency result in [1], in [2], in test [3], in test [4], in test [5] and in [6] was “inactive” each time. Also, the Potency result in test [7], in [8], in [9], in test [10], in test [11] and in test [12] was “inactive” in each case. Besides, the Potency entry in test [13], in [14], in [15], in test [16], in [17] and in test [18] was “inactive” in each case. Besides, the Potency entry in test [19] and in test [20] was “inactive” throughout.

As to `C#CCN[C@@H]1CCc2ccccc21`, the Potency entry in test [1], in test [2], in test [3], in [4], in test [5] and in test [6] was “inactive” throughout. Besides, the Potency result in test [7], in test [8], in test [9], in [10], in [11] and in test [12] was “inactive” throughout. The Potency result in test [13], in [14], in test [15], in test [16], in test [17] and in test [18] was “inactive” in each case. Also, the Potency entry in test [19] and in [20] was “inactive” in each case.

As for `C[C@]12C=CC(=O)C=C1CC[C@@H]1[C@@H]2C(=O)C[C@@]2(C)[C@H]1CC[C@]2(O)C(=O)CO`, the Potency result in test [1], in test [2], in test [3], in test [4], in test [5] and in test [6] was “inactive” throughout. Also, the Potency entry in test [7], in test [8], in test [9], in test [10], in [11] and in test [12] was “inactive” each time. Also, the Potency entry in test [13], in test [14], in test [15], in test [16], in test [17] and in [18] was “inactive” each time. The Potency entry in [19] and in test [20] was “inactive” in each case.

For `CC(C)NCC(O)c1ccc(NS(C)(=O)=O)cc1` (stereo not given), the Potency result in [1], in test [2], in test [3], in test [4], in test [5] and in [6] was “inactive” each time. Further, the Potency result in [7], in test [8], in test [9], in test [10], in [11] and in test [12] was “inactive” throughout. Besides, the Potency result in test [13], in [14], in [15], in test [16], in [17] and in [18] was “inactive” in each case. Moreover, the Potency entry in test [19] and in test [20] was “inactive” each time.

Take `CN(C)CCc1c[nH]c2ccc(CS(=O)(=O)N3CCCC3)cc12`: the Potency entry in test [1], in test [2], in [3], in [4], in [5] and in test [6] was “inactive” throughout. For the same compound, the Potency entry in test [7], in test [8], in [9], in [10], in test [11] and in test [12] was “inactive” throughout. Besides, the Potency entry in test [13], in test [14], in test [15], in test [16], in test [17] and in test [18] was “inactive” each time. Also, the Potency entry in test [19] and in test [20] was “inactive” throughout.

As for `CC(C)(C#N)c1cc(Cn2cncn2)cc(C(C)(C)C#N)c1`, the Potency result in [1], in test [2], in [3], in test [4], in test [5] and in test [6] was “inactive” in each case. In addition, the Potency entry in test [7], in test [8], in test [9], in test [10], in [11] and in test [12] was “inactive” throughout. Moreover, the Potency result in [13], in test [14], in test [15], in test [16], in [17] and in test [18] was “inactive” in each case. Besides, the Potency entry in test [19] and in test [20] was “inactive” throughout.

Consider `CNNCc1ccc(C(=O)NC(C)C)cc1`, for which the Potency result in test [1], in test [2], in [3], in test [4], in [5] and in test [6] was “inactive” each time. Further, the Potency result in [7], in test [8], in test [9], in [10], in test [11] and in test [12] was “inactive” each time. Also, the Potency result in [13], in [14], in test [15], in test [16], in [17] and in test [18] was “inactive” each time. Besides, the Potency entry in [19] and in [20] was “inactive” in each case.

For the compound `Cc1ccnc2c1NC(=O)c1cccnc1N2C1CC1`, the Potency entry in test [1], in [2], in [3], in test [4], in test [5] and in test [6] was “inactive” in each case. The Potency result in [7], in test [8], in test [9], in [10], in [11] and in test [12] was “inactive” each time. The Potency entry in test [13], in [14], in [15], in [16], in [17] and in test [18] was “inactive” in each case. Also, the Potency entry in test [19] and in [20] was “inactive” in each case.

With `Nc1ccc(S(=O)(=O)Nc2ccccn2)cc1`, the Potency result in test [1], in test [2], in test [3], in test [4], in [5] and in [6] was “inactive” each time. Moreover, the Potency entry in test [7], in test [8], in test [9], in test [10], in test [11] and in test [12] was “inactive” throughout. Moreover, the Potency entry in test [13], in [14], in test [15], in [16], in [17] and in test [18] was “inactive” throughout. Also, the Potency result in test [19] and in [20] was “inactive” each time.

As for `CN(C)c1ccc(C(=C2C=CC(=[N+](C)C)C=C2)c2ccc(N(C)C)cc2)cc1`, the Potency was 151 nM (active) in test [1]; 1510 nM (active) in test [2]; 251 nM (active) in test [3]; 199 nM (active) in test [4]; 398 nM (active) in test [5]; 355 nM (active) in test [6]. Also, the Potency was 316 nM (active) in test [7]; 224 nM (active) in [8]; 158 nM (active) in test [9]; 224 nM (active) in test [10]; 239 nM (active) in [11]; 316 nM (active) in test [12]. Further, the Potency in [13] is 601 nM (active); in [14], 849 nM (active); in test [15], 239 nM (active); in [16] it was 178 nM (active); in test [17] it was 675 nM (active); in test [18], 953 nM (active). Moreover, the Potency is 338 nM (active) in test [19] and 953 nM (active) in test [20].

Source of the values: PubChem BioAssay (NCATS).
